Compound activity from PubChem BioAssay.
V-ATPase pH: alters yeast V-ATPase proton transport | S. cerevisiae, pHLuorin cytosolic pH fluorescence | response, % at 10 µM | 350,000 compounds, 0.37% hits | AID 504577; in the data active = response mostly above about 7.3%, no sharp cut-off; inactive = mostly below about 5.4%; note: actives read high
Exocytosis inh: lytic granule exocytosis inhibition | inhibition, % at 10 µM | 360,000 compounds, 0.66% hits | TALL-104 LAMP-1 surface exposure, flow cytometry; cells stimulated with thapsigargin and PMA;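 active = inhibition above about 55%, limit read from the data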
VLA-4 inh: inhibition in a human VLA-4 binding assay; P13612; VLA-4 expressing cells, ligand binding flow cytometry; inhibition, % (about 7 µM as worked out from the volumes in the protocol); 330,000 compounds, 0.2% hits; AID 2557; in the data active = inhibition above about 50%
GASC-1 inh: human JMJD2C demethylase inhibition. Q9H3R0. GST-JMJD2C(1-420) H3K9me3 demethylation, DELFIA europium. inhibition, % at 2.35 µM. 330,000 compounds, 0.069% hits. AID 2099;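 active = more than half of a compound's replicate wells show inhibition beyond 50%, single wells judged on their own value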;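 note: signal counts dimethyl H3K9 product captured on neutravidin plate; 0% = median of DMSO wells and 100% = 0.3 times that DMSO median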
Target sequence (Q9H3R0 1-420 limits assumed): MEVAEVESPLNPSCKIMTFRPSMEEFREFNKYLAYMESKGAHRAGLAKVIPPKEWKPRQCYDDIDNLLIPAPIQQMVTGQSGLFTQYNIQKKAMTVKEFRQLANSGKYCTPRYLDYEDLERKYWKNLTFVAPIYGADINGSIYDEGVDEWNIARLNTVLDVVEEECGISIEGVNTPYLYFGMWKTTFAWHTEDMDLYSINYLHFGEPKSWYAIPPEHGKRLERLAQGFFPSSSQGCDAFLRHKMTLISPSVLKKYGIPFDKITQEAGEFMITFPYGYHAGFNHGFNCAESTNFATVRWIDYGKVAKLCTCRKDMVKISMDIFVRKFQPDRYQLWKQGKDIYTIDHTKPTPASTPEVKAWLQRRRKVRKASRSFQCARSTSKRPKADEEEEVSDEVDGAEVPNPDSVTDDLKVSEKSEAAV
MEX-5 binding: C. elegans MEX-5 TCR-2 RNA binding activity | Q9XUB2 | MEX-5/FITC-TCR2 RNA binding, fluorescence polarization; active compounds read low | activity score (negative = inhibition of binding), % at 10 µM | AID 1832 | 300,000 compounds, 0.38% hits;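 active = inhibition past about -25% in most replicates, and total fluorescence under double the plate's negative control median, limit read from the data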;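 note: 0% = DMSO and -100% = 5 µM competing unlabeled TCR2 RNA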
HTR2A ag: mouse HTR2A agonism via beta-arrestin recruitment; activation, % at 7.6 µM; 360,000 compounds, 0.66% hits; P35363; CHO-K1 mHTR2A beta-arrestin complementation, luminescence; percent of 30 µM serotonin response;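 active = activation above a run cutoff, the mean activation of all tested compounds plus 3 SD, cut at about 14% in these data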;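 note: 0% = plate median of compound wells and 100% = 30 µM serotonin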
Granule exo CP1: blocks lytic granule exocytosis; shares compounds with Exocytosis inh; TALL-104 cells, LAMP-1 externalization, flow cytometry; stimulated with PMA plus thapsigargin; inhibition, % at 10 µM; 1,500 compounds, 11% hits; in the data active = inhibition above about 60%;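 note: 0% = stimulated vehicle wells and 100% = unstimulated wells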
* marks the source's active call; other numbers are inactive results. This is a sample that favours compounds with a hit; in the whole collection about 2.2% have one here.

Results for COc1cccc(OC)c1OCC(O)CN1CCN(c2ccccc2)CC1 (stereo not given) ?
V-ATPase pH: 2.9; Exocytosis inh: -0.5; VLA-4 inh: 3.1; GASC-1 inh: -9.0; MEX-5 binding: 0.2; HTR2A ag: 0.1

What do the screens show for `Cc1cc2nc(/C=C/c3cccnc3)[nH]c2cc1C`?
V-ATPase pH: -0.3; Exocytosis inh: 57.6*; VLA-4 inh: 3.0; GASC-1 inh: 9.2; MEX-5 binding: -0.6; HTR2A ag: -1.6; Granule exo CP1: -10.6

What do the screens show for `CCOC(=O)c1c(NC(=O)c2cccs2)sc2c1CCN(C(=O)OCC)C2`?
V-ATPase pH: 1.5; Exocytosis inh: 83.1*; VLA-4 inh: 0.0; GASC-1 inh: -12.0; MEX-5 binding: -0.4; HTR2A ag: -3.1; Granule exo CP1: 4.7

What do the screens show for `Cc1cc(C)nc(S/C=C/C(=O)c2ccc(F)cc2)n1`?
VLA-4 inh: 8.4; GASC-1 inh: 11.0; MEX-5 binding: -3.1

How did CC(=O)Nc1cc(-c2ccccc2N(C)C)cn2c(-c3ccccc3)cnc12 do in these assays?
Exocytosis inh: 18.1; HTR2A ag: -8.4

How did CCCC(=O)Nc1ccc(Sc2ccc([N+](=O)[O-])cc2)cc1 do in these assays?
V-ATPase pH: 5.0; Exocytosis inh: -4.0; VLA-4 inh: 11.9; GASC-1 inh: 9.1; MEX-5 binding: -0.3; HTR2A ag: -3.5

Results for CN1CCN(C(=O)c2cc3c(c(-c4cccc(-c5cc6ccccc6o5)c4)n2)[C@@H](CCO)N(S(=O)C(C)(C)C)C3)CC1 (stereo not given in full) ?
Exocytosis inh: 2.5; HTR2A ag: -1.1

Results for COc1ccc(OC)c(N(C(=O)c2snc(C(N)=O)c2N)C(C(=O)NCc2ccccc2)c2ccc(O)cc2)c1 (stereo not given) ?
V-ATPase pH: -1.6; Exocytosis inh: -5.8; VLA-4 inh: 6.3; GASC-1 inh: -13.6; MEX-5 binding: 0.7; HTR2A ag: -4.8

How did O=C(c1cccs1)N(Cc1ccc(Cl)cc1)C1CCS(=O)(=O)C1 (stereo not given) do in these assays?
V-ATPase pH: 6.4; Exocytosis inh: -0.8; VLA-4 inh: -117.7; GASC-1 inh: -8.3; MEX-5 binding: 1.1; HTR2A ag: -1.3

How did CCOC(=O)[C@@H]1[C@H]2COc3ccc(Br)cc3[C@@H]2N2C(=O)N(c3cccc(Cl)c3)C(=O)[C@@]12C do in these assays?
V-ATPase pH: 3.4; Exocytosis inh: 0.8; VLA-4 inh: 11.4; GASC-1 inh: 3.2; HTR2A ag: -4.8

Results for CCN(Cc1ccc(OC)c(COC)c1)CC1CCCN(CCc2cccc(OC)c2)C1 (stereo not given) ?
V-ATPase pH: -1.1; Exocytosis inh: 72.0*; VLA-4 inh: 7.8; GASC-1 inh: 32.0; MEX-5 binding: 0.8; HTR2A ag: -6.1; Granule exo CP1: -11.7

Results for COc1ccc(CCNC(=O)COc2cc(O)c3c(c2)OC(C)(C)CC3=O)cc1OC ?
V-ATPase pH: 1.0; Exocytosis inh: 3.8; VLA-4 inh: -18.2; GASC-1 inh: -5.9; MEX-5 binding: -1.4; HTR2A ag: 2.5

What do the screens show for `CC(=O)N(CCC(Cc1ccccc1)c1ccc2c(c1)OCO2)Cc1ccc(Cl)cc1` (stereo not given)?
V-ATPase pH: -2.7; Exocytosis inh: 89.6*; VLA-4 inh: -6.1; GASC-1 inh: 4.0; MEX-5 binding: 0.6; HTR2A ag: -5.0; Granule exo CP1: 19.3

What do the screens show for `O=C(NCCc1ccccc1)c1ccc(NC(=O)C2CCCC2)cc1`?
V-ATPase pH: -0.2; Exocytosis inh: -10.6; HTR2A ag: -4.0

How did COc1ccccc1/C=C/c1onc(C)c1S(=O)(=O)N1CCC(C(=O)NC2CCCCCC2)CC1 do in these assays?
V-ATPase pH: -2.1; Exocytosis inh: 70.2*; VLA-4 inh: -4.5; GASC-1 inh: -3.8; MEX-5 binding: 1.3; HTR2A ag: -8.0; Granule exo CP1: -4.2

What do the screens show for `C=CCn1c(-c2ccccc2)c[nH]c1=S`?
V-ATPase pH: 3.3; Exocytosis inh: -1.3; VLA-4 inh: 12.8; GASC-1 inh: 5.3; MEX-5 binding: -0.8; HTR2A ag: -4.8

What do the screens show for `CCOc1ccc(NC(=O)CNC(=O)c2ccc([N+](=O)[O-])cc2)cc1`?
V-ATPase pH: -3.1; Exocytosis inh: -1.8; VLA-4 inh: 5.2; GASC-1 inh: 4.8; MEX-5 binding: -1.3; HTR2A ag: -1.2

How did OC(COC(c1ccccc1)c1ccccc1)CN1CCN(c2cccc(Cl)c2)CC1 (stereo not given) do in these assays?
V-ATPase pH: -1.0; Exocytosis inh: 68.0*; VLA-4 inh: -3.5; GASC-1 inh: -9.2; MEX-5 binding: -0.8; HTR2A ag: -11.0; Granule exo CP1: -4.0

Results for O=C(N/N=C/c1c(O)ccc2ccccc12)c1cccnc1 ?
V-ATPase pH: -2.4; Exocytosis inh: 14.4; VLA-4 inh: -21.9; GASC-1 inh: 0.2; MEX-5 binding: -9.0; HTR2A ag: 3.2

How did Cc1ccccc1-c1nc(NCC2CC2)nc2ccsc12 do in these assays?
Exocytosis inh: inconclusive; HTR2A ag: 0.4

Results for O=C1CCC(C(=O)Nc2ccccc2)N1 (stereo not given) ?
V-ATPase pH: 0.1; Exocytosis inh: -0.1; VLA-4 inh: 12.0; GASC-1 inh: 4.2; MEX-5 binding: 3.5; HTR2A ag: -0.6

How did CCOC(=O)C1CCN(Cc2ccc(OC)c(C)c2OC)CC1 do in these assays?
V-ATPase pH: -7.5; Exocytosis inh: -4.9; VLA-4 inh: 9.3; GASC-1 inh: 3.0; MEX-5 binding: -4.8; HTR2A ag: -1.1

How did Cc1cc(C)n(-c2nc(NCCN(C)C)c3c4c(sc3n2)CCCC4)n1 do in these assays?
V-ATPase pH: -5.8; Exocytosis inh: 94.2*; VLA-4 inh: 23.6; GASC-1 inh: -4.5; MEX-5 binding: 12.1; HTR2A ag: -5.2; Granule exo CP1: 20.4

What do the screens show for `C[C@@H]1CN([C@H](C)CO)C(=O)c2c(c3ccccc3n2C)-c2ccccc2CO[C@H]1CN(C)Cc1ccc(Oc2ccccc2)cc1`?
V-ATPase pH: -1.9; Exocytosis inh: 56.0*; HTR2A ag: 8.2; Granule exo CP1: 8.2

How did COc1ccc2nc(N(CCN(C)C)C(=O)c3ccc4ncsc4c3)sc2c1 do in these assays?
V-ATPase pH: 1.5; Exocytosis inh: 75.1*; HTR2A ag: -7.6; Granule exo CP1: -13.2

How did COc1ccc(CN(C)CC2CCCN(CCc3ccc(F)cc3)C2)c(OC)c1OC (stereo not given) do in these assays?
V-ATPase pH: -2.1; Exocytosis inh: 70.0*; VLA-4 inh: 4.1; GASC-1 inh: 25.4; MEX-5 binding: 2.9; HTR2A ag: -5.8; Granule exo CP1: -1.6

How did CN(C)CCCNC1=CC(=O)OC12CCCCC2 do in these assays?
V-ATPase pH: 2.2; Exocytosis inh: -0.3; VLA-4 inh: 13.0; GASC-1 inh: 35.9; MEX-5 binding: -0.5; HTR2A ag: -1.0
